The panel holds about 83,000 compounds, 20% with a hit somewhere; the sample as a whole holds those more often.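 48-hour exposure, single concentration, 96-well plates; percent growth endpoint where 0 means no net growth. Active: below 10.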 Unmarked numbers belong to inactive results. Active and inactive are the calls of the source.
tested on: HL-60(TB) leukemia; experiment: NCI-60 one-dose screen, 48 h (100 = growth as untreated, 0 = no growth, -100 = all killed); conditions: 10 µM unless noted

| Structure (SMILES) | growth |
| --- | --- |
| COc1ccc(/C=C2\CCCC3=C2N=C2SC=NN2C3c2ccc(OC)c(OC)c2)cc1OC (centres undefined) | 15% |
| O=S(=O)(Nc1cc(F)cc(Cl)c1)c1ccc(-c2cnc(C3CC3)o2)cc1 | 7.71% (active) |
| CNC(=O)CCN1CCN(CC/C=C2\c3ccccc3Sc3ccc(Cl)cc32)CC1 | 50.2% |
| CSc1nc2[nH]ncc2c(=O)[nH]1 | 114% |
